Test results as given in PubChem BioAssay AID1159580 (chemical genetic matrix, 2015).
Values joined by “and” are separate entries in the source; they are usually repeats but may differ in a detail not shown here. Equal values may be shown once. Screen size: about 5,500 compounds; about 2,000 (36%) were called active. Another 18% or so got no clear call; they are omitted. Rule as the data show it: active = normalized growth mostly below about 0.91 (no sharp cut-off); inconclusive = no clear call, values can overlap the other calls; inactive = mostly above about 0.92. The list shows a part of the results.

Assay: chemical genetic growth profiling, strain panel (AID 1159580);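 also: tested at 20 µM; growth read once vehicle control cultures reached saturation at 30 °C; 1 = growth at the plate median or of vehicle wells; lower values mean less growth of the strain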
Conditions: S. cerevisiae deletion strains, growth OD

Measured: normalized growth

NC1CONC1=O (centres undefined)
inactive: locus YAL040C, strain CLN3, active compounds read low 1.01 and 0.999 | locus YCL061C, strain MRC1 (second series), active compounds read low 1 | locus YDR150W, strain NUM1, active compounds read low 1.01 | locus YDR363W, strain ESC2, active compounds read low 1.01 | locus YER002W, strain NOP16, active compounds read low 1.01 and 0.983 | locus YGR229C, strain SMI1, active compounds read low 1.01 | locus YMR307W, strain GAS1, active compounds read low 1.01 | locus YNL128W, strain TEP1, active compounds read low 1.03 | locus YNL153C, strain GIM3, active compounds read low 1.01 and 0.981 | locus YNL175C, strain NOP13, active compounds read low 1.02 | locus YNL197C, strain WHI3, active compounds read low 1.02 and 1 | locus YNL224C, strain SQS1, active compounds read low 0.993 and 0.985 | locus YOR083W, strain WHI5 (second series), active compounds read low 1.01 | locus YPL241C, strain CIN2, active compounds read low 1
